About 2,800 (7.6%) of roughly 37,000 compounds were called active. Not shown: some 1% with an inconclusive outcome. Many of the other results were omitted from the sample, so actives are more common in it than they were. A number with no mark means an inactive call. Cut-off read from the data, not from the text of the source: active = inhibition above about 80%; inconclusive = no clear call, values can overlap the other calls; inactive = below that.
Test: NOMO-1 AML cell viability reduction, primary screen, STK33 inhibitor project, CellTiter-Glo luminescence (AID 2330)
Conditions: NOMO-1 AML viability, 72 h, stronger effect = higher value, concentration not given here

| SMILES | inhibition |
| --- | --- |
| C[C@@H]1CN([C@H](C)CO)C(=O)c2cc(NS(=O)(=O)c3cn(C)cn3)ccc2O[C@@H]1CN(C)Cc1ccc(C(=O)Nc2ccccc2N)cc1 | 20.1% |
| C=CCNc1nc(C)nc(OC)n1 | -5.74% |
| C[C@@H]1CN([C@H](C)CO)C(=O)Cc2cc(NC(=O)CCCN(C)C)ccc2O[C@@H]1CN(C)Cc1ccc(Oc2ccccc2)cc1 | 19.5% |
| Cc1noc(C)c1NC(=O)Nc1cccc2c1O[C@@H](CN(C)CC1CCCCC1)[C@H](C)CN([C@@H](C)CO)C2=O | -7.61% |
| C[C@@H]1CN([C@@H](C)CO)C(=O)c2cc(NS(=O)(=O)c3ccc(Cl)cc3)ccc2O[C@H]1CN(C)C(=O)Nc1ccc(C(F)(F)F)cc1 | 7.09% |
| C[C@@H]1CCCCO[C@H](CN(C)S(C)(=O)=O)[C@@H](C)CN([C@H](C)CO)C(=O)c2cc(NS(=O)(=O)c3ccc(Cl)cc3)ccc2O1 | 4.39% |
| O=C(CN1C(=O)c2ccccc2S1(=O)=O)Nc1ccc(F)c(F)c1 | 36.7% |
| CSC1=N/C(=C\C=C\c2cccs2)C(=O)S1 | 123% (active) |
| COC(=O)c1c(NC(=O)COc2ccc(C(C)C)c(C)c2)sc2c1CCC2 | -13.1% |
| Cc1noc(C)c1NC(=O)N(C)C[C@@H]1Oc2ccc(NC(=O)Nc3ccc(C(F)(F)F)cc3)cc2C(=O)N([C@H](C)CO)C[C@@H]1C | 7.38% |
| C[C@@H]1CCCCO[C@H](CN(C)S(=O)(=O)c2cccs2)[C@@H](C)CN([C@H](C)CO)C(=O)c2cc(NC(=O)Nc3ccccc3)ccc2O1 | 11.8% |
| COC(=O)c1cc(OC)c(OC)cc1NC(=O)c1cc(-c2ccc(C)o2)nc2ccccc12 | 92.8% (active) |
| COc1ccc(NC(=O)Nc2ccc3c(c2)CC(=O)N([C@@H](C)CO)C[C@H](C)[C@@H](CN(C)S(=O)(=O)c2cn(C)cn2)O3)cc1 | -12.8% |
| C[C@H]1CN([C@@H](C)CO)C(=O)c2cccc(NC(=O)Nc3ccc(C(F)(F)F)cc3)c2O[C@@H]1CN(C)Cc1ccccc1 | 72.2% |
| C[C@@H]1CN([C@H](C)CO)C(=O)c2cccc(NC(=O)CCCCCC(=O)Nc3ccccc3N)c2O[C@H]1CN(C)CC1CCCCC1 | 139% (active) |
| C=CC(=O)c1ccc2ccccc2c1 | 98.4% (active) |

— PubChem BioAssay AID2330 (Broad Institute, 2010)
